# HT1080-NT tox = kills 2HG-producing HT-1080-NT fibrosarcoma cells | HT-1080-NT fibrosarcoma viability, CellTiter-Glo ATP luminescence, 48 h | Potency, µM (doses to about 46.1 µM), inactives show top-dose activity, negative = less viability, actives largely listed as cytotoxic | actives 1.6% (n = 360,000) | AID 686970;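 also: NT is the 2HG producing partner of a matched IDH1 knockdown line; potency is read from the fitted curve at half-maximal effect; 0% = DMSO-treated cells and -100% = media-only wells without cells; nearly all actives have a fitted effect of over 55% in size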
#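 Viability of the 2HG-overproducing fibrosarcoma line after 48 hours of compound exposure at 37 degrees C was determined by luminescence with CellTiter-Glo, and concentration-effect curves were then fitted and categorized.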
# TDP1 cell CPT = DT40-hTDP1 cell growth loss with CPT | actives 12% (n = 420,000) | chicken DT40 Tdp1-/-;hTDP1 cells + 20 nM CPT, ATP luminescence, 48 h | Potency, µM (doses to about 46.2 µM), for the others: at the top dose activity change, negative = growth inhibition, most hits filed as inhibitors; also: potency is read from the fitted curve at half-maximal effect; nearly all actives have a fitted effect of over 55% in size
#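 Chicken DT40 Tdp1-/- cells complemented with human TDP1, 400 cells/well, exposed to compounds plus 20 nM camptothecin for at least 48 h at 37 C; viability read as ATP content by CellTiter-Glo luminescence.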
# ALOX12 inh = ALOX12 (human) lipoxygenase inhibition; P18054; purified 12hLO, xylenol orange hydroperoxide absorbance; Potency, µM (series often up to 108 µM), without a hit: at the highest dose activity change, negative = inhibition, hits mostly inhibitors; actives 1.1% (n = 580,000); also: potency is read from the fitted curve at half-maximal effect
#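 Purified human 12hLO at 150 nM in 25 mM Hepes, 0.01% Triton X-100, pH 7.0, preincubated 15 min at room temperature with compound. Reaction started with 40 uM arachidonic acid, 30 min at room temperature. Hydroperoxide measured by Fe-xylenol orange, 573/405 nm absorbance ratio.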
# TDP1 cell noCPT = qHTS for Inhibitors of human tyrosyl-DNA phosphodiesterase 1 (TDP1): qHTS in cells in absence of CPT | DT40 Tdp1-/- hTDP1 cells, no CPT, ATP luminescence, 48 h | Potency, µM (titrated, usually from 46.2 µM), inactives show at the top dose activity change, negative = growth inhibition, hits mostly inhibitors | actives 15% (n = 420,000) | AID 686978, 2013; also: potency is read from the fitted curve at half-maximal effect; nearly all actives have a fitted effect of over 55% in size
#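 Readout: luminescence from CellTiter-Glo after 30 min in the dark at RT. Cells: DT40 Tdp1-/- with stable hTDP1, 400/well. Exposure: compounds alone, ≥48 hr, 37 °C.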
# IL-1B inflam inh = blocks inflammasome-driven IL-1 beta release. THP-1 LPS/ATP IL-1B secretion, AlphaLISA, 16 h; hits give low values. activity change, % at 57.5 µM. actives 4.7% (n = 360,000). AID 743279; in the data active = activity change below about -50%; inconclusive = mostly about -30% to -49%
#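 THP-1 cells pretreated 1 hr with compounds (up to 57.5 uM final), then stimulated with LPS (250 ng/mL final) plus ATP (1.25 mM final); secreted IL-1B measured by AlphaLISA after 16 hr, decreased signal indicating inhibition.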
# HT1080 IDH1KD tx = toxicity to HT-1080 IDH1 knockdown cells (counter line); HT-1080 IDH1 knockdown viability, ATP luminescence, 48 h; Potency, µM (top dose mostly 46.1 µM), inactives show at the highest dose activity, negative = toxicity, usual class: cytotoxic; actives 2% (n = 360,000); AID 686971;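 also: potency is read from the fitted curve at half-maximal effect; 0% = DMSO wells and -100% = cell-free medium wells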
#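 Using the IDH1-knockdown HT-1080 line run in the same batch and compound series as the NT line, viability after 48 h at 37 °C was determined by CellTiter-Glo luminescence and expressed as % activity.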
# Starred values were filed as active, the others as inactive; ? = inconclusive; . = not tested or not shown; ! = not confirmed by another sample; [ ] = remark or other dose. Many of the other results were omitted from the sample, so hits are more common in it than they were. Unless noted, calls follow the shape of the dose curve; as a rule, active = well fitted curve in the direction sought with a large enough effect; inconclusive = small, poorly fitted or top-dose-only effect, or another doubt; inactive = no such curve, though single readings can be large; an effect the other way counts as inactive or inconclusive. Unless noted, % is scaled to controls: 0 for no effect and ±100 for the full control effect.
SMILES,HT1080-NT tox,TDP1 cell CPT,ALOX12 inh,TDP1 cell noCPT,IL-1B inflam inh,HT1080 IDH1KD tx
CNC(C)c1cccc(Cl)c1 (configuration not stated),.,.,-8.1%[12.5 µM],.,.,.
c1ccc(CCc2ccc3n2Cc2cnnn2-c2ccccc2-3)cc1,?,6.51µM*,9.3%,?,-57.6*,?
O=C(C[C@@H]1CC[C@@H]2[C@H](COC[C@H](O)CN2Cc2cccc(C(F)(F)F)c2)O1)NCc1ccc(Cl)cc1,-22.3%,11.6µM*,?,8.2µM*,9.3,-26.7%
CCn1ccnc1CN1CCCC(C(=O)c2cc(C)c(OC)c(C)c2)C1 (configuration not stated),0.0%,?,-8.0%,20.6µM*,-10.1,-0.1%
NC(Cc1ccc(Cl)cc1)c1csc(Nc2cnccn2)n1 (configuration not stated),?,-89.1%,?,-82.9%,?,?
C=CC[C@@H](CC(=O)N[C@@H](CO)Cc1ccccc1)C(=O)NCCOC(=O)[C@@H](CC=C)Cc1ccc(F)cc1,-1.9%,8.0%,14.7%,-3.0%,4.0,4.9%
C[C@@H]1CN([C@@H](C)CO)C(=O)c2c(c3ccccc3n2C)-c2ccccc2CO[C@H]1CN(C)S(=O)(=O)c1ccc(C#N)cc1,-15.3%,5.3%,?,?,-21.0,-27.8%
O=[S+]1([O-])NCC2(CCN(Cc3ccoc3)C2)Oc2ncccc21 (configuration not stated),.,.,-0.1%[6.33 µM],.,.,.
COC(=O)C1=C(N)Oc2n[nH]c(-c3ccccc3)c2C12C(=O)N(C)c1ccccc12 (configuration not stated),.,.,-26.7%,.,.,.
CCCn1c2ccccc2c2nnc(SCC(=O)Nc3cccc(C(C)=O)c3)nc21,.,?,-12.7%,14.6µM*,.,.
CCN(CC)CCCOC(=O)C(OC(C)C)(c1ccccc1)c1ccccc1,?,23.1µM*,?,18.4µM*,-56.3*,?
O=C(c1ccsc1)N1[C@H]2CC[C@@H]1c1cnc(-c3ccc(F)cc3)nc1C2,.,.,8.7%,.,.,.
O=[N+]([O-])c1cc(Cl)c(O)c(-[n+]2c(-c3ccccc3)cc(-c3ccccc3)cc2-c2ccccc2)c1,?,13µM*,-21.9%,8.2µM*,-5.3,?
Cc1ccccc1-n1c(Cn2ncc3c(N)ncnc32)nc2cccc(C)c2c1=O,.,.,-21.3%[57.4 µM],.,.,.
CC(C)(C)c1ccc(-c2cn(C[C@H]3CC4CCN3C[C@@H]4C(=O)Nc3ccccc3)nn2)cc1 (some centres not stated),.,.,5.5%,.,.,.
COc1cccc2c1cc([N+](=O)[O-])c1c(C(=O)O)cc3c(c12)OCO3,0.7%,18.4µM*!,13.8%,11.6µM*!,-58.2*,-7.0%
Cc1cccn2c(=O)c(/C=C(\C#N)c3nc4ccccc4s3)c(Oc3ccc(F)cc3)nc12,.,?,?,20.6µM*,.,.
Cc1cccc(CN2CCN(C(=O)Cc3n[nH]c(=O)c4ccccc34)CC2)c1,.,.,-3.1%,.,.,.
O=C(c1ccc(F)cc1)N1CCC(C(=O)O)(c2ccccc2)CC1,.,.,8.9%[6.33 µM],.,.,.
O=C1NC(=S)SC1=Cc1ccc(N(CCCl)CCCl)cc1,-20.8%,13µM*,?,16.4µM*,-19.2,-5.4%
Cc1ccc(N2C(=O)NC(=O)/C(=C/c3cnn(-c4ccc(C)cc4)c3)C2=O)cc1,-5.5%,16.4µM*,-24.5%,18.4µM*,-10.3,-2.3%
